{"source": "the supplement of paper PMC8728848", "experiment_in_all_cases": "glycan array binding signal (z-score within array); higher = stronger binding", "conditions_in_all_cases": "glycan notation: IUPAC condensed, linker removed", "key": {"[1]": {"molecular_target": "GlcNAc(b1-3)Gal(b1-4)GlcNAc(b1-3)Gal(b1-4)GlcNAc", "method_in_brief": "(§1)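 Glycan array data were curated from 3228 arrays in the Consortium for Functional Glycomics database and kept only where the protein sequence was available. Glycan names were converted to IUPAC-condensed notation, and columns mapping to the same glycan were averaged. The binding signal is a within-array Z-score, averaged across arrays of the same protein sequence at different concentrations or buffers and across linkers. Negative Z-scores can be read as non-binding.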"}, "[2]": {"molecular_target": "GlcNAc(b1-3)Gal(b1-4)GlcNAc(b1-3)Gal(b1-4)GlcNAc(b1-2)Man(a1-3)[GlcNAc(b1-3)Gal(b1-4)GlcNAc(b1-3)Gal(b1-4)GlcNAc(b1-2)Man(a1-6)]Man(b1-4)GlcNAc(b1-4)GlcNAc", "method_in_brief": "as §1"}, "[3]": {"molecular_target": "GlcNAc(b1-3)Gal(b1-4)GlcNAc(b1-3)Gal(b1-4)GlcNAc(b1-3)Gal(b1-4)GlcNAc(b1-2)Man(a1-3)[GlcNAc(b1-3)Gal(b1-4)GlcNAc(b1-3)Gal(b1-4)GlcNAc(b1-3)Gal(b1-4)GlcNAc(b1-2)Man(a1-6)]Man(b1-4)GlcNAc(b1-4)[Fuc(a1-6)]GlcNAc", "method_in_brief": "as §1"}, "[4]": {"molecular_target": "GlcNAc(b1-3)Gal(b1-4)GlcNAc(b1-3)Gal(b1-4)GlcNAc(b1-3)Gal(b1-4)GlcNAc(b1-3)Gal(b1-4)GlcNAc(b1-2)Man(a1-3)[GlcNAc(b1-3)Gal(b1-4)GlcNAc(b1-3)Gal(b1-4)GlcNAc(b1-3)Gal(b1-4)GlcNAc(b1-3)Gal(b1-4)GlcNAc(b1-2)Man(a1-6)]Man(b1-4)GlcNAc(b1-4)GlcNAc", "method_in_brief": "as §1"}, "[5]": {"molecular_target": "GlcNAc(b1-3)Gal(b1-4)GlcNAc(b1-3)Gal(b1-4)GlcNAc(b1-3)Gal(b1-4)GlcNAc(b1-3)Gal(b1-4)GlcNAc(b1-2)[GlcNAc(b1-3)Gal(b1-4)GlcNAc(b1-3)Gal(b1-4)GlcNAc(b1-3)Gal(b1-4)GlcNAc(b1-3)Gal(b1-4)GlcNAc(b1-6)]Man(a1-6)[GlcNAc(b1-3)Gal(b1-4)GlcNAc(b1-3)Gal(b1-4)GlcNAc(b1-3)Gal(b1-4)GlcNAc(b1-3)Gal(b1-4)GlcNAc(b1-2)Man(a1-3)]Man(b1-4)GlcNAc(b1-4)[Fuc(a1-6)]GlcNAc", "method_in_brief": "as §1"}, "[6]": {"molecular_target": "GlcNAc(b1-3)Gal(b1-4)GlcNAc(b1-6)[Gal(b1-3)]GalNAc", "method_in_brief": "as §1"}, "[7]": {"molecular_target": "GlcNAc(b1-3)Man", "method_in_brief": "as §1"}, "[8]": {"molecular_target": "Kdn(a2-6)Gal(b1-4)GlcNAc", "method_in_brief": "as §1"}, "[9]": {"molecular_target": "Man(a1-3)[Man(a1-6)]Man(a1-6)[Man(a1-3)]Man(b1-4)GlcNAc(b1-4)GlcNAc", "method_in_brief": "as §1"}, "[10]": {"molecular_target": "Man(b1-4)GlcNAc", "method_in_brief": "as §1"}, "[11]": {"molecular_target": "Neu5Ac(a2-3)Gal", "method_in_brief": "as §1"}, "[12]": {"molecular_target": "Neu5Ac(a2-3)Gal(b1-3)GlcNAc(b1-2)Man(a1-3)[GlcNAc(b1-4)][Neu5Ac(a2-3)Gal(b1-3)GlcNAc(b1-2)Man(a1-6)]Man(b1-4)GlcNAc(b1-4)GlcNAc", "method_in_brief": "as §1"}, "[13]": {"molecular_target": "Neu5Ac(a2-3)Gal(b1-3)GlcNAc(b1-2)[Neu5Ac(a2-3)Gal(b1-3)GlcNAc(b1-4)]Man(a1-6)[Neu5Ac(a2-3)Gal(b1-3)GlcNAc(b1-2)Man(a1-3)]Man(b1-4)GlcNAc(b1-4)GlcNAc", "method_in_brief": "as §1"}, "[14]": {"molecular_target": "Neu5Ac(a2-3)Gal(b1-3)GlcNAc(b1-3)Gal(b1-4)GlcNAc", "method_in_brief": "as §1"}, "[15]": {"molecular_target": "Neu5Ac(a2-3)Gal(b1-3)GlcNAc6S", "method_in_brief": "as §1"}, "[16]": {"molecular_target": "Neu5Ac(a2-3)Gal(b1-3)[Fuc(a1-4)]GlcNAc", "method_in_brief": "as §1"}, "[17]": {"molecular_target": "Neu5Ac(a2-3)Gal(b1-3)[Neu5Ac(a2-6)]GlcNAc(b1-3)[Fuc(a1-3)[Gal(b1-4)]GlcNAc(b1-6)]Gal(b1-4)Glc", "method_in_brief": "as §1"}, "[18]": {"molecular_target": "Neu5Ac(a2-3)Gal(b1-4)GlcNAc(b1-2)Man(a1-3)[Neu5Ac(a2-3)Gal(b1-4)GlcNAc(b1-2)Man(a1-6)]Man(b1-4)GlcNAc(b1-4)[Fuc(a1-6)]GlcNAc", "method_in_brief": "as §1"}, "[19]": {"molecular_target": "Neu5Ac(a2-3)Gal(b1-4)GlcNAc(b1-3)Gal(b1-4)GlcNAc(b1-3)[Neu5Ac(a2-3)Gal(b1-4)GlcNAc(b1-3)Gal(b1-4)GlcNAc(b1-6)]GalNAc", "method_in_brief": "as §1"}, "[20]": {"molecular_target": "Neu5Ac(a2-3)Gal(b1-4)GlcNAc(b1-6)[Neu5Ac(a2-3)Gal(b1-3)]GalNAc", "method_in_brief": "as §1"}, "[21]": {"molecular_target": "Neu5Ac(a2-3)Gal(b1-4)GlcNAc6S", "method_in_brief": "as §1"}, "[22]": {"molecular_target": "Neu5Ac(a2-3)Gal(b1-4)[Fuc(a1-3)]GlcNAc(b1-3)Gal(b1-4)GlcNAc", "method_in_brief": "as §1"}, "[23]": {"molecular_target": "Neu5Ac(a2-3)GalNAc", "method_in_brief": "as §1"}, "[24]": {"molecular_target": "Neu5Ac(a2-3)[GalNAc(b1-4)]Gal(b1-4)Glc", "method_in_brief": "as §1"}, "[25]": {"molecular_target": "Neu5Ac(a2-6)Gal(b1-4)GlcNAc(b1-2)Man", "method_in_brief": "as §1"}, "[26]": {"molecular_target": "Neu5Ac(a2-6)Gal(b1-4)GlcNAc(b1-2)[Neu5Ac(a2-6)Gal(b1-4)GlcNAc(b1-6)]Man(a1-6)[Neu5Ac(a2-6)Gal(b1-4)GlcNAc(b1-2)Man(a1-3)][GlcNAc(b1-4)]Man(b1-4)GlcNAc(b1-4)GlcNAc", "method_in_brief": "as §1"}, "[27]": {"molecular_target": "Neu5Ac(a2-6)Gal(b1-4)GlcNAc(b1-3)Gal(b1-4)GlcNAc(b1-6)[Gal(b1-3)]GalNAc", "method_in_brief": "as §1"}, "[28]": {"molecular_target": "Neu5Ac(a2-6)Gal(b1-4)GlcNAc(b1-3)GalNAc", "method_in_brief": "as §1"}, "[29]": {"molecular_target": "Neu5Ac(a2-6)Gal(b1-4)GlcNAc(b1-3)[Neu5Ac(a2-6)Gal(b1-4)GlcNAc(b1-6)]GalNAc", "method_in_brief": "as §1"}, "[30]": {"molecular_target": "Neu5Ac(a2-6)Gal(b1-4)GlcNAc(b1-6)[Gal(b1-3)]GalNAc", "method_in_brief": "as §1"}, "[31]": {"molecular_target": "Neu5Ac(a2-6)Gal(b1-4)GlcNAc6S", "method_in_brief": "as §1"}, "[32]": {"molecular_target": "Neu5Ac(a2-6)GalNAc(b1-4)GlcNAc", "method_in_brief": "as §1"}, "[33]": {"molecular_target": "Neu5Ac(a2-6)GlcNAc(b1-4)GlcNAc", "method_in_brief": "as §1"}, "[34]": {"molecular_target": "Neu5Ac(a2-8)Neu5Ac(a2-3)Gal(b1-3)GalNAc(b1-4)[Neu5Ac(a2-8)Neu5Ac(a2-3)]Gal(b1-4)Glc", "method_in_brief": "as §1"}, "[35]": {"molecular_target": "Neu5Ac(a2-8)Neu5Ac(a2-3)Gal(b1-4)GlcNAc", "method_in_brief": "as §1"}, "[36]": {"molecular_target": "Neu5Ac(a2-8)Neu5Ac(a2-8)Neu5Ac(a2-3)[GalNAc(b1-4)]Gal(b1-4)Glc", "method_in_brief": "as §1"}}, "note": "This is one part of a sample in which the strongest signals are shown more often than they occur.", "data": [{"binder": "ArathEULS3 TAP (Arabidopsis thaliana) (protein) IDENLYFQGGSMDEKTTGWRGGHVVEGLAGELEQLRARLEHHPQGQREPGGGGSLEITSLYKKAGFMEHHHQHHRHHQRDDGEDDRQSFGVPPPHVDAPPQPHGLYQSQPHFDPYAPTPQAPAPYRSETQFEPHAPPPYRSEPYFETPAPPPSFGHVSHVGHQSPNESYPPEHHRYGGYQQPSNSLLESHGDHSGVTHVAHHSSNQPQSSSGVYHKPDENRLPDNLAGLAGRATVKVYSKAEPNYNLTIRDGKVILAPADPSDEAQHWYKDEKYSTKVKDADGHPCFALVNKATGEAMKHSVGATHPVHLIRYVPDKLDESVLWTESKDFGDGYRTIRMVNNTRLNVDAYHGDSKSGGVRDGTTIVLWDWNKGDNQLWKIFPF", "values": [{"measurement": "glycan array binding signal (z-score)", "setting": "[1]", "result": 0.442}, {"measurement": "glycan array binding signal (z-score)", "setting": "[2]", "result": 2.26}, {"measurement": "glycan array binding signal (z-score)", "setting": "[3]", "result": 2.42}, {"measurement": "glycan array binding signal (z-score)", "setting": "[4]", "result": 0.229}, {"measurement": "glycan array binding signal (z-score)", "setting": "[5]", "result": 3.16}, {"measurement": "glycan array binding signal (z-score)", "setting": "[6]", "result": -0.045}, {"measurement": "glycan array binding signal (z-score)", "setting": "[7]", "result": 0.29}, {"measurement": "glycan array binding signal (z-score)", "setting": "[8]", "result": 0.575}, {"measurement": "glycan array binding signal (z-score)", "setting": "[9]", "result": 3.03}, {"measurement": "glycan array binding signal (z-score)", "setting": "[10]", "result": -0.658}, {"measurement": "glycan array binding signal (z-score)", "setting": "[11]", "result": -1.33}, {"measurement": "glycan array binding signal (z-score)", "setting": "[12]", "result": -1.32}, {"measurement": "glycan array binding signal (z-score)", "setting": "[13]", "result": 1.77}, {"measurement": "glycan array binding signal (z-score)", "setting": "[14]", "result": -0.43}, {"measurement": "glycan array binding signal (z-score)", "setting": "[15]", "result": 0.337}, {"measurement": "glycan array binding signal (z-score)", "setting": "[16]", "result": 0.016}, {"measurement": "glycan array binding signal (z-score)", "setting": "[17]", "result": 2.31}, {"measurement": "glycan array binding signal (z-score)", "setting": "[18]", "result": -0.12}, {"measurement": "glycan array binding signal (z-score)", "setting": "[19]", "result": 0.575}, {"measurement": "glycan array binding signal (z-score)", "setting": "[20]", "result": -1.05}, {"measurement": "glycan array binding signal (z-score)", "setting": "[21]", "result": -0.296}, {"measurement": "glycan array binding signal (z-score)", "setting": "[22]", "result": 2.91}, {"measurement": "glycan array binding signal (z-score)", "setting": "[23]", "result": 0.618}, {"measurement": "glycan array binding signal (z-score)", "setting": "[24]", "result": 0.447}, {"measurement": "glycan array binding signal (z-score)", "setting": "[25]", "result": 0.021}, {"measurement": "glycan array binding signal (z-score)", "setting": "[26]", "result": -0.647}, {"measurement": "glycan array binding signal (z-score)", "setting": "[27]", "result": -0.634}, {"measurement": "glycan array binding signal (z-score)", "setting": "[28]", "result": 0.12}, {"measurement": "glycan array binding signal (z-score)", "setting": "[29]", "result": 0.364}, {"measurement": "glycan array binding signal (z-score)", "setting": "[30]", "result": 0.429}, {"measurement": "glycan array binding signal (z-score)", "setting": "[31]", "result": -0.553}, {"measurement": "glycan array binding signal (z-score)", "setting": "[32]", "result": 0.004}, {"measurement": "glycan array binding signal (z-score)", "setting": "[33]", "result": 1.18}, {"measurement": "glycan array binding signal (z-score)", "setting": "[34]", "result": 2.9}, {"measurement": "glycan array binding signal (z-score)", "setting": "[35]", "result": -0.433}, {"measurement": "glycan array binding signal (z-score)", "setting": "[36]", "result": -0.112}]}]}
